In PubChem BioAssay (Tox21):
Inconclusive results are not listed. Calls of active or inactive are those of the source. The call rests on the fitted dose curve.

Columns and labels:
[1] = molecular target: Acetylcholinesterase (Homo sapiens) (UniProt P22303); experiment: Acetylcholinesterase (AChE) small molecule antagonists: colormetric cell-based qHTS assay (AID 1347395); conditions: SH-SY5Y cells AChE activity, colorimetric (Ellman); series mostly up to 115 µM; further: nearly all actives have a fitted effect of over 30% in size
Acetylcholinesterase (Homo sapiens), sequence (P22303 whole entry, looked up): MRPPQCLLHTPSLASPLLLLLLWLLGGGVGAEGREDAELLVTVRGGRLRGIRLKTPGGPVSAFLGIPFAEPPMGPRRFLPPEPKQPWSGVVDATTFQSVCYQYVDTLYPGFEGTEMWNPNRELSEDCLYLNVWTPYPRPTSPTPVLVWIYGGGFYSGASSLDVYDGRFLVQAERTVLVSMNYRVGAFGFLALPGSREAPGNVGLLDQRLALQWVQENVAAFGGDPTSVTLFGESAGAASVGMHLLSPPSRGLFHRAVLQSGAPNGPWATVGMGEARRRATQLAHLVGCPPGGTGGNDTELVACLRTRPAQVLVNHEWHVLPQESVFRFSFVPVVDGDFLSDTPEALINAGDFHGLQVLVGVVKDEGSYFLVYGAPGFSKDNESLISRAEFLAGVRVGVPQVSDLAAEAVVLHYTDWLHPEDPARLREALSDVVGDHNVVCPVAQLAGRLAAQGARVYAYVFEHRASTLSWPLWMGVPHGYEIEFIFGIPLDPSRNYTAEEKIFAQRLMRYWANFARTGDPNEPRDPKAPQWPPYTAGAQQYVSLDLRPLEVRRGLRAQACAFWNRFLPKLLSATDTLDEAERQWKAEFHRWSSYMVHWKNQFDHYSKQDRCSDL
Outline: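 Homogeneous whole-cell format. SH-SY5Y cells seeded overnight, dosed with compound (30 min, 37 C, 5% CO2), then given DTNB/acetylthiocholine cocktail for 90 min at 37 C; colorimetric signal.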

[2] = molecular target: Acetylcholinesterase (Homo sapiens) (UniProt P22303); experiment: Acetylcholinesterase (AChE) small molecule antagonists: enzyme-based qHTS assay (AID 1347397); conditions: Potency: AChE enzyme activity inhibition; outcome: AChE enzyme activity inhibition; series mostly up to 115 µM; further: nearly all actives have a fitted effect of over 55% in size
Outline: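 Recombinant human AChE (50 mU/mL) preincubated with compound 30 min at room temperature; acetylthiocholine plus DTNB then added, and thiocholine formation read colorimetrically after 10 min at room temperature. DMSO served as vehicle control.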

[3] = molecular target: Acetylcholinesterase (Homo sapiens) (UniProt P22303); experiment: Acetylcholinesterase (AChE) small molecule antagonists: fluorescence cell-based qHTS assay (AID 1347398); conditions: SH-SY5Y cells; Potency: AChE activity; outcome: AChE activity; series mostly up to 115 µM; further: nearly all actives have a fitted effect of over 50% in size
Outline: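 SH-SY5Y cells (2000/well), attached overnight, incubated with compound 30 min at 37 C. Acetylthiocholine plus Thiolite Green then added for 40 min at room temperature. Thiocholine fluorescence (Ex/Em 490/520 nm) reports cellular AChE activity.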

[4] = molecular target: Acetylcholinesterase (Homo sapiens) (UniProt P22303); experiment: Acetylcholinesterase (AChE) small molecule antagonists: enzyme-based qHTS assay with human liver microsomes (AID 1347399); conditions: Potency: qHTS inhibition; outcome: qHTS inhibition; series mostly up to 115 µM; further: nearly all actives have a fitted effect of over 60% in size
Outline: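 Recombinant human AChE (50 mU/mL in the enzyme mix) and human liver microsomes (0.25 mg/mL final) were preincubated with compound and NADPH (0.25 mg/mL final) for 30 min at 37 C. Acetylthiocholine/DTNB was then added; thiocholine was read colorimetrically after 10 min at room temperature.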
On the % scale 0 is the no-effect control and ±100 the full control effect.

CCCCCCCCCCCCCCCS(=O)(=O)Oc1ccccc1
inactive: Potency [1] | Potency [2] | Potency [3] | Potency [4]

Clc1nc2ccccc2nc1Cl
inactive: Potency [1] | Potency [2] | Potency [3] | Potency [4]

CC(=O)CC(=O)Nc1ccc2[nH]c(=O)[nH]c2c1
inactive: Potency [1] | Potency [2] | Potency [3] | Potency [4]

CCCC(=O)C(CC)Sc1ccoc1C (stereo unspecified)
inactive: Potency [1] | Potency [2] | Potency [3] | Potency [4]

CCC(O)C(C)(C)C (stereo unspecified)
inactive: Potency [1] | Potency [2] | Potency [3] | Potency [4]

CC(C)(C)NCC(O)COc1cccc2c1C[C@H](O)[C@H](O)C2 (stereo partly specified)
inactive: Potency [1] | Potency [2] | Potency [3] | Potency [4]

C[C@H]1O[C@@H](n2cc(F)c(=O)[nH]c2=O)[C@H](O)[C@@H]1O
inactive: Potency [1] | Potency [2] | Potency [3] | Potency [4]

CCO[Si](CCC1CCC2OC2C1)(OCC)OCC (stereo unspecified)
inactive: Potency [1] | Potency [2] | Potency [3] | Potency [4]

CO[Si](C)(OC)OC
inactive: Potency [1] | Potency [2] | Potency [3] | Potency [4]

CC(C(=O)O)c1ccc(CC2CCCC2=O)cc1 (stereo unspecified)
inactive: Potency [1] | Potency [2] | Potency [3] | Potency [4]

Cc1cc(O)c2c(O)c3c(O)cccc3cc2c1
inactive: Potency [1] | Potency [2] | Potency [3] | Potency [4]

CCCCOC(=O)C(C)O (stereo unspecified)
inactive: Potency [1] | Potency [2] | Potency [3] | Potency [4]

COc1ccc2[nH]c(S(=O)Cc3ncc(C)c(OC)c3C)nc2n1 (stereo unspecified)
inactive: Potency [1] | Potency [2] | Potency [3] | Potency [4]

CCCCCCC1CCC(=O)O1 (stereo unspecified)
inactive: Potency [1] | Potency [2] | Potency [3] | Potency [4]

O=C1CCCCCCCCCCCCCCCO1
inactive: Potency [1] | Potency [2] | Potency [3] | Potency [4]

FC(F)OC(Cl)C(F)(F)F (stereo unspecified)
inactive: Potency [1] | Potency [2] | Potency [3] | Potency [4]

CCCCC1CCCCC(=O)O1 (stereo unspecified)
inactive: Potency [1] | Potency [2] | Potency [3] | Potency [4]

O=P(O)(O)C(O)(Cc1cccnc1)P(=O)(O)O
inactive: Potency [1] | Potency [2] | Potency [3] | Potency [4]

CCCCCCCCc1ccc(Nc2ccc(CCCCCCCC)cc2)cc1
inactive: Potency [1] | Potency [2] | Potency [3] | Potency [4]

CN(C)C(C)(C)CO
inactive: Potency [1] | Potency [2] | Potency [3] | Potency [4]

CCOC(=O)c1ccccc1OC
inactive: Potency [1] | Potency [2] | Potency [3] | Potency [4]

CN(C)CCCOc1nn(Cc2ccccc2)c2ccccc12
inactive: Potency [1] | Potency [2] | Potency [3] | Potency [4]

CO[Si](CCCNCCC[Si](OC)(OC)OC)(OC)OC
inactive: Potency [1] | Potency [2] | Potency [3] | Potency [4]

CCCCCCOC(=O)c1ccccc1
inactive: Potency [1] | Potency [2] | Potency [3] | Potency [4]

OCC(F)(F)F
inactive: Potency [1] | Potency [2] | Potency [3] | Potency [4]

CCC(C)C1CCCCC1=O (stereo unspecified)
inactive: Potency [1] | Potency [2] | Potency [3] | Potency [4]

COc1cc(C(C)C)ccc1C
inactive: activity, negative = inhibition [1] 0.291% [at 23.6 µM] | activity change, negative = inhibition [2] 1.63% [at 23.6 µM] | activity change, negative = inhibition [3] 2.94% [at 23.8 µM] | activity change, negative = inhibition [4] -4.86% [at 23.6 µM]

CCCC1CCCC(=O)O1 (stereo unspecified)
inactive: Potency [1] | Potency [2] | Potency [3] | Potency [4]

COc1ccc(C2C(=O)c3ccccc3C2=O)cc1
inactive: Potency [1] | Potency [2] | Potency [3] | Potency [4]

CC(C)c1ccccc1
inactive: Potency [1] | Potency [2] | Potency [3] | Potency [4]

C=CCOc1c(Br)cc(Br)cc1Br
inactive: Potency [1] | Potency [2] | Potency [3] | Potency [4]

COC(=O)C1=C(C)NC(C)=C(C(=O)OC(C)(C)CN(C)CCC(c2ccccc2)c2ccccc2)C1c1cccc([N+](=O)[O-])c1 (stereo unspecified)
inactive: Potency [1] | Potency [2] | Potency [3] | Potency [4]

O=c1cc(-c2ccccc2)oc2ccc3ccccc3c12
inactive: Potency [1] | Potency [2] | Potency [3] | Potency [4]

Cc1cc(C)c(C=O)c(C)c1
inactive: Potency [1] | Potency [2] | Potency [3] | Potency [4]

CCOCC(C)O (stereo unspecified)
inactive: Potency [1] | Potency [2] | Potency [3] | Potency [4]

C=CCn1cc[n+](C)c1
inactive: Potency [1] | Potency [2] | Potency [3] | Potency [4]

Nc1cc(C(=O)O)ccc1Cl
inactive: Potency [1] | Potency [2] | Potency [3] | Potency [4]

C=C(C)C(=O)OCC(C)(C)COC(=O)C(=C)C
inactive: Potency [1] | Potency [2] | Potency [3] | Potency [4]

CC(C)C(=O)OCC(C)(C)C(O)C(C)C (stereo unspecified)
inactive: Potency [1] | Potency [2] | Potency [3] | Potency [4]
